Measurements reported in PubChem BioAssay (Tox21).
Records with an inconclusive call do not appear. Entries that show only a call come without a potency. Some compounds were tested as several samples or in several runs, with calls that do not always agree. Activity calls are given as the source filed them. The call rests on the fitted dose curve; in most records, active means well fitted inhibition curve with a large enough effect in the signal ratio in the repeat runs (not every such curve was filed as active); inconclusive means weak or mixed curves, or effect the other way; inactive means no such curve, though single readings can be large or run the other way; the % refers to the signal ratio.
Potency means the concentration at half of the fitted maximal effect.

The molecules below were run against Peroxisome proliferator-activated receptor delta (Homo sapiens) (UniProt Q03181) (assay: qHTS assay to identify small molecule antagonists of the peroxisome proliferator-activated receptor delta (PPARd) signaling pathway (AID 743215;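 further: cells stimulated with agonist L165041 at 300 nM final during compound exposure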)). Details: HEK293H PPARd-UAS-bla, beta-lactamase FRET ratio, antagonist, 17 h; series mostly up to 62 µM.
Chain of Peroxisome proliferator-activated receptor delta (Homo sapiens) (Q03181 whole entry, looked up): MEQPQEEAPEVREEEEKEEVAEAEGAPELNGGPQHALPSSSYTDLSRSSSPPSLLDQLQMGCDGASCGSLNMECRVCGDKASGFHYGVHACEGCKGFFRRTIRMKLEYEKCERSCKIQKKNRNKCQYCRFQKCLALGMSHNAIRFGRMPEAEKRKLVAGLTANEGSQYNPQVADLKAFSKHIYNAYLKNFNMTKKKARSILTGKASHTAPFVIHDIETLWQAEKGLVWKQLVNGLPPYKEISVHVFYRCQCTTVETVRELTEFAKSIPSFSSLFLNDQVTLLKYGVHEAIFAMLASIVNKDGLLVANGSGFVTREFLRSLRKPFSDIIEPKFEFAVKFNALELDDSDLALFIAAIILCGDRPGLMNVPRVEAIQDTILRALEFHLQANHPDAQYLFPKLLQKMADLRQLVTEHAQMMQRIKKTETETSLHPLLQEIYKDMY
Source text: U.S. Tox21 Program National Center for Advancing Translational Sciences [NCATS] NIH Chemical Genomics Center [NCGC] U.S. Environmental Protection Agency [EPA] National Institutes of Environmental Health Sciences [NIEHS] National Toxicology Program [NTP] U.S. Food and Drug Administration [FDA] Tox21 Assay Overview: The peroxisome proliferator-activated receptors (PPARs) are lipid-activated transcription factors of the nuclear receptor superfamily with three distinct subtypes namely PPAR alpha, PPAR delta (PPARd) and PPAR gamma. All these subtypes heterodimerizes with Retinoid X receptor (RXR) and have different physiological functions. […] To identify the compounds that inhibit PPAR-delta signaling, GeneBLAzer PPAR delta UAS-bla HEK293H cell line (Invitrogen, Carlsbad, CA, USA) containing a beta-lactamase reporter gene under the control of an Upstream Activator Sequence (UAS) was used to screen the Tox21 compound library.
Tox21 Assay Protocol Summary: PPARd-bla cells were dispensed at 3000 cells/5uL/well in 1536-well black wall/clear bottom plates using a Multidrop Combi (Thermo Fisher Scientific, Waltham, MA) dispenser. After the assay plates were incubated at 37 C and 5% CO2 for 5 h, 23 nL of compounds dissolved in DMSO, positive controls or DMSO only was transferred to the assay plate by a Pintool station (Kalypsys, San Diego, CA), followed by addition of 1ul L165041 (300 nM, final concentration in the wells). The assay plates were incubated at 37 C for 17 h, and then 1 uL of LiveBLAzerTM B/G FRET substrate was added using a Bioraptr Flying Reagent Dispenser (FRD) workstation (Beckman Coulter, Indianapolis, IN, USA). The assay plates were incubated at room temperature for 2 h and fluorescence intensity was measured by an Envision plate reader (PerkinElmer, Shelton, CT).
For `N#CC(Br)Br`, the Potency was “inactive”. In the case of `NCc1cccnc1`, the Potency is reported as “inactive”. For `CCOc1cc(C=O)ccc1O`, the Potency was “inactive”. For `CC(C)Oc1cc(-n2nc(C(C)(C)C)oc2=O)c(Cl)cc1Cl`, the Potency was “inactive”. With `O=S(=O)(Oc1ccc(Cl)cc1)c1ccc(Cl)cc1` the Potency was “inactive”. For `Nc1c(Cl)cc([N+](=O)[O-])cc1Cl`, the Potency was “inactive”. `CC(C)N(C(=O)SCC(Cl)=C(Cl)Cl)C(C)C` was tested, and the Potency was “inactive”. With `C=CCN(CC=C)C(=O)C(Cl)Cl` the Potency was “inactive”. In the case of `Nc1cccnc1`, the Potency is reported as “inactive”. In the case of `O=C(Nc1ccc(Br)cc1)c1cc(Br)cc(Br)c1O`, the Potency is reported as 6.89 µM (active). In the case of `Cc1ccc(OP(=O)(Oc2ccc(C)cc2)Oc2ccc(C)cc2)cc1`, the Potency is reported as “inactive”. With `C#CCOS(=O)OC1CCCCC1Oc1ccc(C(C)(C)C)cc1` (stereo not given) the Potency was “inactive”. `CC(C)(c1cc(Cl)c(O)c(Cl)c1)c1cc(Cl)c(O)c(Cl)c1` was tested, and the Potency was “inactive”. With `Nc1ccc(Cl)c(Cl)c1` the Potency was “inactive”. For `Oc1cc(Cl)ccc1Oc1ccc(Cl)cc1Cl`, the Potency was “inactive”. For `O=C(O)CC[N+](=O)[O-]`, the Potency was “inactive”. For `CNC(=O)Oc1cccc2c1OC(C)(C)O2`, the Potency was “inactive”. With `COP(=S)(OC)Oc1cc(Cl)c(Cl)cc1Cl` the Potency was “inactive”. For `Cc1ccc2c(c1N)C(=O)c1ccccc1C2=O`, the Potency was “inactive”. For `Oc1cc(Cl)ccc1Cl`, the Potency was “inactive”. In the case of `Oc1ccc(-c2ccccc2)cc1`, the Potency is reported as “inactive”. `CCC(=O)O[C@H]1CC[C@H]2[C@@H]3CCC4=CC(=O)CC[C@]4(C)[C@H]3CC[C@]12C` was tested, and the Potency was “inactive”. For `O=[N+]([O-])c1c(Cl)c(Cl)c(Cl)c(Cl)c1Cl`, the Potency was “inactive”. `NC(=S)Nc1ccccc1` was tested, and the Potency was “inactive”. `CCN(N=O)C(N)=O` was tested, and the Potency was “inactive”. In the case of `Nn1cnnc1`, the Potency is reported as “inactive”. For `CCOC(=O)C(C)OC(=O)c1cc(Oc2ccc(C(F)(F)F)cc2Cl)ccc1[N+](=O)[O-]` (stereo not given), the Potency was “inactive”. `C1=Cc2cccc3cccc1c23` was tested, and the Potency was “inactive”. `Nc1ccncc1` was tested, and the Potency was “inactive”. `CNC(=O)N(C)c1nnc(C(C)(C)C)s1` was tested, and the Potency was “inactive”. In the case of `C#C[C@]1(O)CC[C@H]2[C@@H]3CCC4=CC(=O)CC[C@]4(C)[C@H]3CC[C@@]21C`, the Potency is reported as “inactive”. In the case of `CC(C)NC(C)C`, the Potency is reported as “inactive”. For `Brc1ccc(Oc2cc(Br)c(Br)cc2Br)c(Br)c1`, the Potency was “inactive”. In the case of `CCCCN(CC)c1c([N+](=O)[O-])cc(C(F)(F)F)cc1[N+](=O)[O-]`, the Potency is reported as “inactive”. In the case of `CCCCCCCCOC(=O)c1ccccc1C(=O)OCCCCCCCC`, the Potency is reported as “inactive”. In the case of `C=CC(=O)OCCO`, the Potency is reported as “inactive”. With `COC(=O)c1sccc1S(=O)(=O)NC(=O)Nc1nc(C)nc(OC)n1` the Potency was “inactive”. For `C=C(C)[C@H]1Cc2c(ccc3c2O[C@@H]2COc4cc(OC)c(OC)cc4[C@@H]2C3=O)O1`, the Potency was 4.9 µM (active) and inactive. With `CC(C)=CC1C(C(=O)OCc2coc(Cc3ccccc3)c2)C1(C)C` (stereo not given) the Potency was “inactive”. For `CC(O)CCO` (stereo not given), the Potency was “inactive”.
